In PubChem BioAssay (NCI):
About 79,000 compounds went through this panel and 15% of them were active in at least one assay; those are over-represented in the sample as a whole. Values without a mark were called inactive. Active and inactive are the calls of the source. No stated cut-off is given here; in the data, active means growth inhibition above about 70%; inactive means the rest.

What was measured:
[1] = NCI Yeast Anticancer Drug Screen. Data for the rad50 strain (AID 155);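 further: 0% = growth of vehicle-only cultures of the same strain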; conditions: S. cerevisiae rad50 strain growth inhibition; at 50.0 µM; active compounds read high
How it was run: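 Cells are treated with compound, grown, and their growth is then scored against vehicle-only cultures of the same repair-deficient yeast strain.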

[2] = NCI Yeast Anticancer Drug Screen. Data for the mec2-1 strain (AID 157); conditions: S. cerevisiae mec2-1 strain, at 50.0 µM, active compounds read high
How it was run: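 Using mec2-1 yeast: add compound, measure growth, express inhibition versus vehicle-treated cultures.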

[3] = NCI Yeast Anticancer Drug Screen. Data for the sgs1 mgt1 strain (AID 161);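 further: 0% = growth of cultures given vehicle only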; conditions: S. cerevisiae sgs1 mgt1 strain, at 50.0 µM, active compounds read high
How it was run: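 Percent growth inhibition was derived by comparing compound-exposed mutant yeast with vehicle-exposed cultures. The strain carries alterations in DNA damage repair.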

[4] = NCI Yeast Anticancer Drug Screen. Data for the cln2 rad14 strain (AID 165);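 further: 0% = growth equal to vehicle treated cultures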; conditions: S. cerevisiae cln2 rad14 strain, at 50.0 µM, active compounds read high
How it was run: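 Yeast strain cln2 rad14, bearing defects in cell cycle control and DNA repair, serves as the test system; values reflect growth inhibition compared with vehicle.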

[5] = NCI Yeast Anticancer Drug Screen. Data for the bub3 strain (AID 167); conditions: S. cerevisiae bub3 mutant strain, at 50.0 µM, active compounds read high
How it was run: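 Part of a panel of yeast mutants defective in DNA damage repair or cell cycle regulation. Each strain is grown with compound, and inhibition is calculated relative to solvent-treated cultures.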

[6] = NCI Yeast Anticancer Drug Screen. Data for the mlh1 rad18 strain (AID 175); conditions: S. cerevisiae mlh1 rad18 strain growth inhibition; at 50.0 µM; active compounds read high
How it was run: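 Steps: expose repair-defective yeast to compound; measure growth; express inhibition against vehicle-treated controls.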

SMILES | growth inhibition [1] | growth inhibition [2] | growth inhibition [3] | growth inhibition [4] | growth inhibition [5] | growth inhibition [6]
O=C(Cc1nc2ccc(C(=O)c3ccccc3)cc2[nH]c1=O)C(=O)Nc1ccccc1[N+](=O)[O-] | 2.75% | -15.6% | 7.75% | 9.35% | 6.15% | 12.3%
COc1cc([C@H]2OC[C@H]3[C@@H]2CO[C@@H]3c2cc(OC)c3c(c2)OCO3)cc(OC)c1OC | 17.1% | -2.25% | 1.25% | 21.7% | 39% | -80.7%
COc1cc2c(cc1-c1coc3cc(O)ccc3c1=O)OCO2 | -12.6% | -24.3% | -15.6% | 11.2% | -14.3% | -42.6%
N#Cc1c(N)oc(-c2cccc([N+](=O)[O-])c2)c1C#N | 24.6% | 28.9% | -19.9% | 10.8% | -6.3% | -16.9%
CC(C)C1OC(N)=C(C#N)C1(C#N)C#N (stereo not given) | 8.9% | 27% | -7.35% | -11.8% | -19% | -38.6%
COc1ccc(C2c3cc4c(c(OC)c3CC3OCC(=O)C32)OCO4)cc1OC (stereo not given) | 4.25% | -15.7% | 22.6% | 13.1% | 1.45% | -4.3%
CC1CC(=O)N(N(C)C)C2(C#N)C(=O)N=C(N)C12C#N (stereo not given) | 15.4% | 22.6% | -16.1% | 2.75% | – | -4.75%
COc1c2c(c3c(c1OC)c(=O)c1ccccc1n3C)OCO2 | 6.25% | 10.8% | 16.8% | 8.5% | 8.8% | 13.2%
CC12CCC(CC1)C(C)(C)O2 | -1.95% | 3.3% | -2.5% | 9.6% | -1.25% | 4.7%
Clc1c(Cl)c(Cl)c2nn(C3CCCO3)nc2c1Cl (stereo not given) | 15.3% | 3.2% | -5.9% | -17.1% | – | -45.6%
O=C1C=CC=C/C1=C1\N=C(c2ccccc2OCC(=O)c2ccc(Br)cc2)SS1 | 10.1% | 18.1% | 12.8% | 8.75% | -0.75% | -43.5%
O=C1c2c(O)cc(O)cc2OC(c2ccc(O)c(O)c2)C1O (stereo not given) | 9.55% | -23.6% | 11.2% | -0.65% | – | -18.7%
N#CC1(C#N)N[C@@H](c2ccsc2)[C@H]2C(=O)N(c3ccccc3)C(=O)[C@H]21 | 5.6% | -8.2% | 3.75% | 8.5% | – | -4.05%
O=C1c2cccnc2-c2nccc3ccnc1c23 | 75% (active) | 58.8% | 63% | 45.6% | – | -37.7%
CC(=O)C(/C=N/C(N)=O)=C(/C)O | 5.4% | -7.5% | 3.75% | 2.75% | -2.3% | 2.55%
N#C/C=C1\C=CC(O)C(O)C1OC1OC(CO)C(O)C(O)C1O (stereo not given) | 21.6% | 7.3% | 37.9% | 27.6% | – | -62.7%
CC(=O)C1=C(C)N2C(=NC3=C(CCc4ccccc43)C2c2cccc(Br)c2)S1 (stereo not given) | 12.4% | -27.4% | -19.4% | 3.2% | -7.5% | -20.5%
CC1(C)S[C@H](CN)N[C@H]1C(=O)OC(c1ccccc1)c1ccccc1 | -4.3% | -13.4% | 5.25% | -1% | -11.2% | -31.9%
C/C=C1\NC(=O)[C@H]2CSSCCC=C[C@H](CC(=O)N[C@H](C(C)C)C(=O)N2)OC(=O)[C@H](C(C)C)NC1=O | 26.1% | 35.4% | 26.1% | 51.6% | – | 33.5%
COC(=O)C(=O)C(C(=O)C(=O)Nc1ccccc1C(C)=O)c1nc2ccc(C(=O)c3ccccc3)cc2[nH]c1=O (stereo not given) | 25.9% | -6.6% | 33.6% | 28.6% | 5.25% | 24.5%
CC1C2(C)OC(=N)C(C#N)(C(c3cccc([N+](=O)[O-])c3)O2)C1(C#N)C#N (stereo not given) | 8.15% | 1.55% | -13.6% | 0.15% | – | -9.1%

SMILES | growth inhibition [1] | growth inhibition [2] | growth inhibition [3] | growth inhibition [4] | growth inhibition [5] | growth inhibition [6]
Cc1ccc(NC2=N/C(=C/c3ccccc3)C(Cl)=N2)cc1 | -10.1% | -30.6% | 16.9% | 10.9% | – | -51%
CCC(C)C1(O)OC2CC3(C)OC(=CC3=O)/C(C)=C\C3OC(=O)C1(C)C32 (stereo not given) | 7.65% | -31.2% | 37.5% | 6.4% | – | -35.9%
COC(=O)C(C(=O)C(=O)NC1Nc2ccc(C)cc2S1)c1nc2ccc(Cl)cc2[nH]c1=O (stereo not given) | 18.2% | -12.3% | 11.5% | 21.1% | – | 28.9%
Cc1ccc(/C=N/Nc2ccccn2)s1 | -10.9% | -12.5% | -2% | 11.4% | – | 0.7%
CN(C)c1ccc(/C=N/n2c(-c3ccccc3)nc3ccccc3c2=O)cc1 | 14.3% | 14.2% | 43.8% | 13.4% | – | -41%
CCOC(=O)C(=O)C(CCC(=O)c1ccc2ccccc2c1O)C(=O)OCC (stereo not given) | 2.6% | -1.65% | -2.9% | 4.25% | 0.5% | -35.9%
CC1(C)C2CCC1(CS(=O)(=O)O)C(=O)C2 (stereo not given) | -14% | -6.6% | -12.4% | -58.4% | -4.65% | -1.2%
NNc1[nH]c(=S)[nH]c1C(N)=O | -29.6% | -8.5% | -21.4% | -7.65% | – | -11.7%
Cc1ccc(NC(=O)/C(=N\NC(N)=O)c2c(O)c3ccccc3[nH]c2=O)cc1 | 1.45% | 4.6% | -10.5% | 7.85% | – | -33%
Cc1coc2c1C(OC(=O)C(C)C)C1(C)C(C)CCC(O)C1C2=O (stereo not given) | 9.2% | -6.4% | 31.5% | 10.7% | -1.3% | -37.1%
C[C@]12CC[C@@H]3c4ccc(OS(N)(=O)=O)cc4CC[C@H]3[C@@H]1CCC2=O | 2.35% | 8.15% | -2.05% | 8.35% | – | 15.8%
C=C(C)C(=O)OC1CC2(C)OC(=CC2=O)C(C)CC2OC(=O)C(=C)C12 (stereo not given) | 13.1% | 18.1% | 29% | 25.2% | – | -34.6%
COC(=O)c1cc(C#N)[nH]c1-c1ccsc1 | -27.4% | -8% | -10.8% | 6.4% | -3.4% | 6.9%
Cc1ccc(F)cc1NC(=O)O/N=C(\Cl)C(C)C | -17.9% | -31.9% | -5.7% | 3.85% | – | 55.6%
CCCCCCCCCC(O)CC(=O)c1c(O)cccc1O (stereo not given) | 69.8% | 77.2% (active) | 82.8% (active) | 86.2% (active) | – | 78.7% (active)
COC(=O)C(=O)C(C(=O)C(=O)Nc1ccccc1OC)c1nc2ccc([N+](=O)[O-])cc2[nH]c1=O (stereo not given) | 16.4% | 19.4% | 10.9% | -19.6% | – | 21.6%
CC(=Nc1ccncc1)C(C)=Nc1ccncc1 | 89.7% (active) | 93.6% (active) | 89.8% (active) | 88.8% (active) | 89.8% (active) | 88.7% (active)
COc1ccc2c(c1)N(C(C)=O)CN1C(=O)CCC21 (stereo not given) | -10.4% | 1.25% | -1.25% | 21.8% | 6.85% | -66%
CC1=C2NCN(C)N=C2C(C#N)(C#N)C1(C#N)C#N | 24% | 35.4% | -15.3% | 2.25% | -12.2% | -13.1%
C[C@@H]1CC[C@H]2C(C)(C)[C@H]3C[C@@]12CC[C@@]3(C)O | 21.9% | -16.9% | 12.8% | 14.1% | – | -18.6%
O=c1c2ccccc2nc(-c2ccccc2)n1/N=C/c1ccccc1[N+](=O)[O-] | 18.2% | 1% | 26.8% | 8.35% | – | -56.2%
